These results are taken from PubChem BioAssay (NCI).

This is part of a sample that, as a whole, favours compounds with a hit. Of some 83,000 tested, about 20% had one in any assay.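 Results are percent growth after 48 hours of single-concentration exposure. 100 means growth as in untreated cells, lower positive values show inhibition; negative values down to -100 show cell death.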 Unmarked numbers belong to inactive results. Calls of active or inactive are those of the source. The calls were made as follows: active = growth percent below 10; inactive = the rest.

The first assay has as its system OVCAR-8 ovarian. The experiment in a line: NCI-60 one-dose screen, 48 h (100 = growth as untreated, 0 = no growth, -100 = all killed). The settings on record: 10 µM unless noted.
As for `CCSc1nnc(Nc2ccc(C(C)C)cc2)s1`, the growth is 109%.
Take `O=C(Cc1c(F)cccc1Cl)Nc1ccc(S(=O)(=O)Nc2ncccn2)cc1`: the growth was 113%.
In the case of `CC1(C)OC2COC3(C(=O)O)OC(C)(C)OC3C2O1` (stereo not drawn), the growth is 108%.
The same measure, in the same setting: for `COc1cc(-n2nc(C(=O)Nc3ccc(C(=O)O)cc3)nc2-c2ccccc2)cc(OC)c1OC` the value was 86.3%.
Take `CN1CCN(CCCOc2ccc3nc(Nc4ccc(C(F)(F)F)c(Cl)c4)ccc3c2)CC1`: the growth was 31.3%.
Take `COc1ccc(S(=O)(=O)NCCNc2nccc(-c3c(-c4ccccc4)nc4sccn34)n2)cc1`: the growth is 26.7%.
Turning to `O=c1[nH]c(-c2cn(-c3ccc(Cl)cc3)nn2)nc2ccccc12`, the growth was 48.5%.
Regarding `COc1ccc(S(=O)(=O)Nc2cc(/C=C\c3cc(OC)c(OC)c(OC)c3)cc(OC)c2OC)cc1OC`, the growth is 41%.
On the same count and under the same terms, for `COc1ccc(-c2nc3sccn3c2-c2ccnc(NCCNS(=O)(=O)c3ccc(C(F)(F)F)cc3)n2)cc1` the value was 7.86% (active).
The same measure, in the same setting: as for `CCN(CC)CCSc1c2ccc(Cl)cc2nc2ccc(OC)cc12`, the figure is 88.5%.
As to `COc1ncc(-c2ccc3ncnc(Nc4cccc(Cl)c4)c3c2)cc1NS(=O)(=O)CCN1CCOCC1`, the growth is 16.9%.
On to `O=c1[nH]c(CN2CCN(c3ccccc3F)CC2)nc2sc3c(c12)CCC3`, for which the growth was 101%.
As to `O=C(Nc1cccc(Cl)c1)c1cc([N+](=O)[O-])ccc1O`, the growth is 69.3%.
On the same count and under the same terms, for `Cc1cc(N/C=c2\sc3ncnn3c2=O)no1` the value was 101%.
Still for that read-out and setting: as for `c1ccc2c(c1)Oc1ccccc1C2C1c2ccccc2Oc2ccccc21`, the figure is 101%; as for `CC(C)CCN(CCCNc1c2c(nc3ccccc13)CCCC2)CCC(C)C`, 91.1%.
Still for that read-out and setting: as for `COc1cc(/C=C/C(=O)c2ccccc2O)ccc1OCCCOc1cc2c(cc1OC)C(=O)N1CCC[C@H]1C=N2`, the figure is 18.1%; as for `O=C1NC(Cc2c[nH]c3ccccc23)C(=O)N1Cc1ccc(Cl)cc1` (stereo not drawn), 97.9%; as for `COc1ccc(C2CC(c3cccs3)=NN2c2ccc(S(=O)(=O)NC(=O)NCc3cccc(OC)c3)cc2)cc1` (stereo not drawn), 107%.
Take `CCOC(=O)C1=C(CSC(=S)N(C2CCCCC2)C2CCCCC2)N(C)C(=O)NC1c1ccccc1` (stereo not drawn): the growth was 49.2%.
Same read-out and setting: as for `COc1cccc2nc(Nc3ccc(NC(=O)c4ccc5ncccc5c4)cc3)ccc12`, the figure is 72.3%.
The same measure, in the same setting: for `Cc1cc(NC(=O)COC(=O)c2sc3cc(F)ccc3c2Cl)no1` the value was 112%; for `CC/C=C\C[C@H](O)C/C=C1/C(=O)C(Cl)=C[C@@H]1C/C=C\CCCC(=O)O`, 10.9%; for `O=Nc1c(-c2c(O)[nH]c3ccc([N+](=O)[O-])cc23)[nH]c2ccc(O)cc12`, 7.71% (active).
The same measure, in the same setting: as for `O=C(Nc1ccc(F)cc1)c1cc([N+](=O)[O-])ccc1O`, the figure is 76.2%; as for `Cc1ccc(S(=O)(=O)OCC(=O)Nc2ccc(C(=O)O)c(O)c2)cc1`, 97.7%.
For `Cc1cc(C)c(NC(=O)c2sc3nc4c(cc3c2N)CN(Cc2ccccc2)CC4)c(C)c1`, the growth was 46.6%.
As for `COc1ccc(-c2nnc(COc3ccc(NS(=O)(=O)c4ccc(OC)cc4)cc3F)o2)cc1`, the growth is 82.5%.
Still for that read-out and setting: as for `Cc1ccc2nc(-c3c(CCCO)noc3N)[nH]c(=O)c2c1`, the figure is 106%; as for `O=[N+]([O-])c1ccc(S(=O)(=O)N2CCN(c3ccnc4cc(Cl)ccc34)CC2)c([N+](=O)[O-])c1`, 97.1%; as for `CCN(Cc1ccc(CN(CC)C(=O)C(Cl)(Cl)Cl)cc1)C(=O)C(Cl)(Cl)Cl`, 89.6%.
Take `COc1ccc(Cn2cc(COc3cc(/C=C/C(=O)c4cc(OC)c(OC)c(OC)c4)ccc3OC)nn2)cc1`: the growth is 46.6%.
On the same count and under the same terms, as for `N#CC1=C(N)n2nc(-c3ccncc3)nc2NC1c1cccc2ccccc12` (stereo not drawn), the figure is 92.7%; as for `COc1ccc(/C=C/C(=O)c2ccc(B(O)O)cc2)cc1O`, 89.9%; as for `Nc1nc(-c2ccccc2)cs1`, 100%.
Turning to `NS(=O)(=O)c1ccc(NCC(=O)Nc2ccc(-c3nc4ccccc4s3)cc2)cc1`, the growth was 82.7%.
On the same count and under the same terms, for `COc1cc(Br)c(OC)cc1Br` the value was 105%; for `COc1cc(NS(C)(=O)=O)ccc1Nc1c2ccc([N+](=O)[O-])cc2nc2c(C)cccc12`, 13.7%.
On the same count and under the same terms, for `O=C(Nc1ccc(I)cc1)c1cccc([N+](=O)[O-])c1O` the value was 17.1%.

Another assay deals with OVCAR-5 ovarian. The description is as above. The following applies: 10 µM unless noted.
`CCSc1nnc(Nc2ccc(C(C)C)cc2)s1`: the growth is 87.1%.
Same read-out and setting: for `O=C(Cc1c(F)cccc1Cl)Nc1ccc(S(=O)(=O)Nc2ncccn2)cc1` the value was 103%.
Same read-out and setting: as for `CC1(C)OC2COC3(C(=O)O)OC(C)(C)OC3C2O1` (stereo not drawn), the figure is 90.1%; as for `COc1cc(-n2nc(C(=O)Nc3ccc(C(=O)O)cc3)nc2-c2ccccc2)cc(OC)c1OC`, 86.3%; as for `CN1CCN(CCCOc2ccc3nc(Nc4ccc(C(F)(F)F)c(Cl)c4)ccc3c2)CC1`, 22.4%.
Still for that read-out and setting: as for `COc1ccc(S(=O)(=O)NCCNc2nccc(-c3c(-c4ccccc4)nc4sccn34)n2)cc1`, the figure is 73.8%; as for `O=c1[nH]c(-c2cn(-c3ccc(Cl)cc3)nn2)nc2ccccc12`, 102%.
Regarding `COc1ccc(S(=O)(=O)Nc2cc(/C=C\c3cc(OC)c(OC)c(OC)c3)cc(OC)c2OC)cc1OC`, the growth was 30.8%.
Still for that read-out and setting: as for `COc1ccc(-c2nc3sccn3c2-c2ccnc(NCCNS(=O)(=O)c3ccc(C(F)(F)F)cc3)n2)cc1`, the figure is 59%; as for `CCN(CC)CCSc1c2ccc(Cl)cc2nc2ccc(OC)cc12`, 103%; as for `COc1ncc(-c2ccc3ncnc(Nc4cccc(Cl)c4)c3c2)cc1NS(=O)(=O)CCN1CCOCC1`, 6.39% (active).
As for `O=c1[nH]c(CN2CCN(c3ccccc3F)CC2)nc2sc3c(c12)CCC3`, the growth was 96.8%.
Same read-out and setting: as for `O=C(Nc1cccc(Cl)c1)c1cc([N+](=O)[O-])ccc1O`, the figure is 68.8%; as for `Cc1cc(N/C=c2\sc3ncnn3c2=O)no1`, 108%; as for `c1ccc2c(c1)Oc1ccccc1C2C1c2ccccc2Oc2ccccc21`, 89.7%.
Same read-out and setting: as for `CC(C)CCN(CCCNc1c2c(nc3ccccc13)CCCC2)CCC(C)C`, the figure is 83.6%; as for `COc1cc(/C=C/C(=O)c2ccccc2O)ccc1OCCCOc1cc2c(cc1OC)C(=O)N1CCC[C@H]1C=N2`, 0.483% (active).
Still for that read-out and setting: for `O=C1NC(Cc2c[nH]c3ccccc23)C(=O)N1Cc1ccc(Cl)cc1` (stereo not drawn) the value was 108%.
For `COc1ccc(C2CC(c3cccs3)=NN2c2ccc(S(=O)(=O)NC(=O)NCc3cccc(OC)c3)cc2)cc1` (stereo not drawn), the growth is 113%.
Still for that read-out and setting: as for `CCOC(=O)C1=C(CSC(=S)N(C2CCCCC2)C2CCCCC2)N(C)C(=O)NC1c1ccccc1` (stereo not drawn), the figure is 92%; as for `COc1cccc2nc(Nc3ccc(NC(=O)c4ccc5ncccc5c4)cc3)ccc12`, 99.3%.
Still for that read-out and setting: for `Cc1cc(NC(=O)COC(=O)c2sc3cc(F)ccc3c2Cl)no1` the value was 100%.
Take `CC/C=C\C[C@H](O)C/C=C1/C(=O)C(Cl)=C[C@@H]1C/C=C\CCCC(=O)O`: the growth is 97.1%.
The same measure, in the same setting: for `O=Nc1c(-c2c(O)[nH]c3ccc([N+](=O)[O-])cc23)[nH]c2ccc(O)cc12` the value was 110%; for `O=C(Nc1ccc(F)cc1)c1cc([N+](=O)[O-])ccc1O`, 86.1%.
Turning to `Cc1ccc(S(=O)(=O)OCC(=O)Nc2ccc(C(=O)O)c(O)c2)cc1`, the growth is 102%.
Same read-out and setting: for `Cc1cc(C)c(NC(=O)c2sc3nc4c(cc3c2N)CN(Cc2ccccc2)CC4)c(C)c1` the value was 57.1%; for `COc1ccc(-c2nnc(COc3ccc(NS(=O)(=O)c4ccc(OC)cc4)cc3F)o2)cc1`, 94.2%; for `Cc1ccc2nc(-c3c(CCCO)noc3N)[nH]c(=O)c2c1`, 120%.
On to `O=[N+]([O-])c1ccc(S(=O)(=O)N2CCN(c3ccnc4cc(Cl)ccc34)CC2)c([N+](=O)[O-])c1`, for which the growth is 106%.
Regarding `CCN(Cc1ccc(CN(CC)C(=O)C(Cl)(Cl)Cl)cc1)C(=O)C(Cl)(Cl)Cl`, the growth was 101%.
The same measure, in the same setting: for `COc1ccc(Cn2cc(COc3cc(/C=C/C(=O)c4cc(OC)c(OC)c(OC)c4)ccc3OC)nn2)cc1` the value was 81.3%.
As to `N#CC1=C(N)n2nc(-c3ccncc3)nc2NC1c1cccc2ccccc12` (stereo not drawn), the growth was 100%.
Same read-out and setting: for `COc1ccc(/C=C/C(=O)c2ccc(B(O)O)cc2)cc1O` the value was 88.2%; for `Nc1nc(-c2ccccc2)cs1`, 98.7%; for `NS(=O)(=O)c1ccc(NCC(=O)Nc2ccc(-c3nc4ccccc4s3)cc2)cc1`, 106%.
With `COc1cc(Br)c(OC)cc1Br`, the growth was 93%.
On the same count and under the same terms, for `COc1cc(NS(C)(=O)=O)ccc1Nc1c2ccc([N+](=O)[O-])cc2nc2c(C)cccc12` the value was 36.8%; for `O=C(Nc1ccc(I)cc1)c1cccc([N+](=O)[O-])c1O`, 43.4%.
